Screening data as filed in PubChem.
tim10-1 inh: inhibits growth of tim10-1 mutant yeast. S. cerevisiae tim10-1 ts strain growth, BacTiter-Glo, 24 h. inhibition, % at 20 µM. hit rate 2.2% among 330,000. AID 463190;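 active = inhibition of at least 40%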;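 also: mutant grown at 25 °C; 0% = DMSO wells with yeast and 100% = wells holding no yeast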
tim23-1 inh: growth inhibitors of tim23-1 mutant yeast; hit rate 1.3% among 330,000; S. cerevisiae tim23-1 growth, BacTiter-Glo luminescence, 24 h; inhibition, % at 20 µM;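 active = growth inhibition of the mutant yeast at or above 50%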;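 also: temperature-sensitive mutant grown at 25 °C; plate controls were DMSO-treated mutant yeast for no effect and medium wells lacking yeast for full effect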
PfHsp90 set2: reduces growth (ATP signal) of yeast expressing P. falciparum Hsp90; S. cerevisiae expressing PfHsp90, BacTiter-Glo ATP, 48 h; yeast lacking PDR1 and PDR3 efflux regulators; inhibition, % at 9.4 µM; hit rate 0.32% among 310,000;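 active = every replicate shows inhibition above about 80%, whatever the replicate mean, limit read from the data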;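 also: 0% = DMSO neutral controls and 100% = 20 µM radicicol positive controls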
SKKanGAS inh: inhibitors of SKKanGAS S. pyogenes growth in kanamycin (SK-promoter or general growth effect) | BacTiter-Glo, 6 h | inhibition, % at 7.5 µM | hit rate 1.3% among 300,000 | AID 1662;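 active = mean replicate score, as percent of positive control median, at least 50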;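 also: strain carries kanamycin resistance gene driven by streptokinase promoter and grows in 40 µg/ml kanamycin; loss of luminescence reflects streptokinase promoter inhibition or plain growth inhibition; 0% = median of DMSO wells and 100% = positive control at its reference dose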
TIM10 inh: growth inhibitors of TIM10 yeast strain | S. cerevisiae TIM10 strain growth, BacTiter-Glo luminescence, 24 h | inhibition, % at 10 µM | hit rate 1.4% among 330,000 | AID 463195;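 active = inhibition of 40% or more at the single tested concentration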;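 also: wild-type TIM10 isogenic control strain grown at permissive 25 °C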
NLRP3 yeast inh: NALP3 inhibition in yeast | Yeast reconstituted NLRP3/ASC/caspase-1, beta-gal luminescence, 24 h | hit rate 0.39% among 330,000 | inhibition, % at 10 µM;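 active = inhibition of 50% or more; inactive = inhibition below 50%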;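 also: plate controls were induced DMSO wells for no effect and uninduced yeast grown without galactose for full effect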
tim10-1 confirm: tim10-1 yeast growth inhibition, confirmed; shares compounds with tim10-1 inh; S. cerevisiae tim10-1 ts strain growth, BacTiter-Glo, 24 h; inhibition, % at 20 µM; hit rate 56% among 7,400; AID 463213;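 active = inhibition of yeast growth at or above a set limit in either of two repeat tests at 20 µM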;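 also: tim10-1 mutant grown at permissive 25 °C to find synthetic lethal compounds; 0% = DMSO yeast wells and 100% = medium wells without yeast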
* marks the source's active call; other numbers are inactive results. A selection: hits, their analogues and other compounds. The true share with any hit is near 4.6%.

Results for Cc1ccc(NC(=O)C(=O)NCc2ccncc2)cc1 ?
tim10-1 inh: -3; tim23-1 inh: 16; PfHsp90 set2: 3; SKKanGAS inh: -4; TIM10 inh: -3; NLRP3 yeast inh: 18

What do the screens show for `O=C(NCCc1ccccc1F)C1CC(=O)N(c2cccc(C(F)(F)F)c2)C1` (configuration not stated)?
PfHsp90 set2: -34

Results for Cc1cc(Cl)ccc1NC(=S)NCC(O)c1ccccc1 (configuration not stated) ?
tim10-1 inh: 7; tim23-1 inh: 11; PfHsp90 set2: 3; SKKanGAS inh: -4; TIM10 inh: 6; NLRP3 yeast inh: 19

How did CCN1C(=O)C2(C(C#N)=C(N)Oc3c2c(C)nn3-c2ccccc2)c2ccccc21 (configuration not stated) do in these assays?
tim10-1 inh: 64*; tim23-1 inh: 39; SKKanGAS inh: -3; TIM10 inh: 33; NLRP3 yeast inh: 0; tim10-1 confirm: 62*

Results for CCCc1cc(=O)[nH]c(SCC(=O)Nc2sc3c(c2C#N)CCC(C)C3)n1 (configuration not stated) ?
tim10-1 inh: 47*; tim23-1 inh: 21; SKKanGAS inh: 16; TIM10 inh: 14; NLRP3 yeast inh: -2; tim10-1 confirm: -8

How did COc1cccc2sc(Nc3nc(-c4ccccn4)cs3)nc12 do in these assays?
tim10-1 inh: 52*; tim23-1 inh: 50; PfHsp90 set2: 107*; SKKanGAS inh: 100*; TIM10 inh: 13; NLRP3 yeast inh: 13; tim10-1 confirm: 34*

What do the screens show for `CC1Cc2ccccc2N1C(=O)CN1CCN(S(=O)(=O)c2cccs2)CC1` (configuration not stated)?
tim10-1 inh: 48*; tim23-1 inh: 36; PfHsp90 set2: 1; TIM10 inh: 11; NLRP3 yeast inh: 11; tim10-1 confirm: 21

How did COCc1ccc(-c2c(-c3ccsc3)sc3ccccc23)cc1 do in these assays?
tim10-1 inh: 0; tim23-1 inh: 3; PfHsp90 set2: -2; TIM10 inh: -3; NLRP3 yeast inh: 4

How did COc1cc(/C=N/N2C(=O)c3ccccc3NC2(C)c2cccc([N+](=O)[O-])c2)cc(Br)c1O (configuration not stated) do in these assays?
tim10-1 inh: 44*; tim23-1 inh: 30; PfHsp90 set2: 4; SKKanGAS inh: 11; TIM10 inh: 31; NLRP3 yeast inh: 13; tim10-1 confirm: 21

How did O=C(Nc1nc2ccccc2s1)c1cnccn1 do in these assays?
tim10-1 inh: 29; tim23-1 inh: 29; PfHsp90 set2: 36; SKKanGAS inh: 15; TIM10 inh: 24; NLRP3 yeast inh: 29

How did Clc1ccccc1/C=C/c1ccnc2ccccc12 do in these assays?
tim10-1 inh: 44*; tim23-1 inh: 37; PfHsp90 set2: -6; SKKanGAS inh: 38; TIM10 inh: 13; NLRP3 yeast inh: 28; tim10-1 confirm: 26

How did C(=N\Nc1nc(-c2ccccc2)cs1)/c1cccnc1 do in these assays?
tim10-1 inh: -27; tim23-1 inh: 27; PfHsp90 set2: -8; SKKanGAS inh: -2; TIM10 inh: -22; NLRP3 yeast inh: 30

How did COc1ccccc1N1CCN(C2CC(=O)N(c3cccc(Br)c3)C2=O)CC1 (configuration not stated) do in these assays?
tim10-1 inh: 49*; tim23-1 inh: 27; PfHsp90 set2: -18; SKKanGAS inh: 2; TIM10 inh: 11; NLRP3 yeast inh: 18; tim10-1 confirm: 36*

What do the screens show for `COc1ccc(-c2cc(C(=O)N3CCCCCC3)c3cc(C)ccc3n2)cc1`?
tim10-1 inh: 40*; tim23-1 inh: 44; PfHsp90 set2: -2; SKKanGAS inh: -7; TIM10 inh: 9; NLRP3 yeast inh: 27; tim10-1 confirm: 22

What do the screens show for `Cc1nnc(NC(=O)CSc2nnc(CC(=O)Nc3ccccc3C)n2C)s1`?
tim10-1 inh: 7; tim23-1 inh: -2; PfHsp90 set2: -32; SKKanGAS inh: -1; TIM10 inh: -12; NLRP3 yeast inh: 26

Results for COc1ccc(-c2oc3ncnc(NCCN4CCOCC4)c3c2-c2ccc(OC)cc2)cc1 ?
tim10-1 inh: 48*; tim23-1 inh: 39; PfHsp90 set2: 5; SKKanGAS inh: 28; TIM10 inh: 38; NLRP3 yeast inh: 12; tim10-1 confirm: 29*

Results for CC(Oc1ccc(Cl)cc1Cl)C(=O)Nc1ccc(N2CCN(C)CC2)cc1 (configuration not stated) ?
tim10-1 inh: 12; tim23-1 inh: 18; SKKanGAS inh: -3; TIM10 inh: 9; NLRP3 yeast inh: 23

How did O=C(CN1CCN(S(=O)(=O)c2ccc(Cl)cc2)CC1)Nc1ccc2c(c1)CCC2 do in these assays?
tim10-1 inh: 50*; tim23-1 inh: 44; PfHsp90 set2: -7; SKKanGAS inh: 2; TIM10 inh: 22; NLRP3 yeast inh: 8; tim10-1 confirm: 40*

Results for Brc1ccccc1/C=N/Nc1ccc2ccccc2n1 ?
tim10-1 inh: 33; tim23-1 inh: 26; PfHsp90 set2: 6; SKKanGAS inh: -10; TIM10 inh: 29; NLRP3 yeast inh: 15

What do the screens show for `CCCCNC(=O)c1ccccc1NC(=O)CCC`?
tim10-1 inh: 16; tim23-1 inh: 29; PfHsp90 set2: 4; SKKanGAS inh: -3; TIM10 inh: 8; NLRP3 yeast inh: 25

Results for COc1cccc(N2[C@@H](CC(C)=O)c3ccc(/C=C/C(C)=O)cc3S2(=O)=O)c1 ?
tim10-1 inh: 44*; tim23-1 inh: 33; SKKanGAS inh: 4; TIM10 inh: 34; NLRP3 yeast inh: 11; tim10-1 confirm: 34*

How did C/C(CC(=O)Nc1ccc(Cl)c(C(F)(F)F)c1)=N\NC(=O)c1cnccn1 do in these assays?
tim10-1 inh: 49*; tim23-1 inh: 34; PfHsp90 set2: -37; SKKanGAS inh: 4; TIM10 inh: 17; NLRP3 yeast inh: 4; tim10-1 confirm: 25

What do the screens show for `COc1ccc(C2CC(c3cccs3)=NN2C(=O)CSC2=NN3CCCC(=O)N=C3S2)cc1` (configuration not stated)?
tim10-1 inh: 41*; tim23-1 inh: 43; PfHsp90 set2: -4; SKKanGAS inh: 11; TIM10 inh: 24; NLRP3 yeast inh: 3; tim10-1 confirm: 23

How did CCSc1nnc([C@H](Cc2ccccc2)NC(=O)OC(C)(C)C)o1 do in these assays?
tim10-1 inh: 25; tim23-1 inh: 14; PfHsp90 set2: -8; SKKanGAS inh: 0; TIM10 inh: 23; NLRP3 yeast inh: 4

Results for CN1CCN(c2cc(N3CCc4ccccc4C3)c(F)cc2[N+](=O)[O-])CC1 ?
tim10-1 inh: 48*; tim23-1 inh: 34; PfHsp90 set2: -10; SKKanGAS inh: 1; TIM10 inh: 30; NLRP3 yeast inh: 15; tim10-1 confirm: 39*
